Compounds with a hit are over-represented: about 1.7% of the library has one in this group of screens.
Rin1-Abl PPI inh: human Rin1-Abl interaction inhibition. inhibition, % at 7.35 µM. TR-FRET Rin1/Abl binding, biochemical. actives 0.4% (n = 360,000). P00519+Q13671; in the data active = inhibition above about 5%, passing the limit was not always enough
LYPLA2 counter: counter-screen for PME1 inhibitors: inhibitors of human LYPLA2; O95372; recombinant LYPLA2, FP-Rh probe fluorescence polarization; inhibition, % at 5.9 µM; actives 0.38% (n = 320,000);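 active = inhibition above the screen-wide mean plus 3 SD, limit set per campaign, cut at about 26% in these data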;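 also: 0% = LYPLA2 with DMSO and 100% = wells lacking LYPLA2 enzyme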
PREPL inhibitor: human PREPL enzyme inhibition; recombinant PREPL, fluorescence polarization activity-based probe; actives 0.68% (n = 320,000); inhibition, % at 5.96 µM; in the data active = inhibition above about 43%;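 also: 0% = enzyme with DMSO and 100% = wells lacking enzyme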
p97 ATPase inh: blocks human p97 ATPase activity; AID 1481; actives 0.42% (n = 220,000); inhibition, % at 8 µM; recombinant p97 ATPase, Kinase-Glo ATP luminescence, 3 h; P55072; in the data active = inhibition above about 15%;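 also: 0% = DMSO vehicle and 100% = wells lacking enzyme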
Target sequence (P55072 whole entry, looked up): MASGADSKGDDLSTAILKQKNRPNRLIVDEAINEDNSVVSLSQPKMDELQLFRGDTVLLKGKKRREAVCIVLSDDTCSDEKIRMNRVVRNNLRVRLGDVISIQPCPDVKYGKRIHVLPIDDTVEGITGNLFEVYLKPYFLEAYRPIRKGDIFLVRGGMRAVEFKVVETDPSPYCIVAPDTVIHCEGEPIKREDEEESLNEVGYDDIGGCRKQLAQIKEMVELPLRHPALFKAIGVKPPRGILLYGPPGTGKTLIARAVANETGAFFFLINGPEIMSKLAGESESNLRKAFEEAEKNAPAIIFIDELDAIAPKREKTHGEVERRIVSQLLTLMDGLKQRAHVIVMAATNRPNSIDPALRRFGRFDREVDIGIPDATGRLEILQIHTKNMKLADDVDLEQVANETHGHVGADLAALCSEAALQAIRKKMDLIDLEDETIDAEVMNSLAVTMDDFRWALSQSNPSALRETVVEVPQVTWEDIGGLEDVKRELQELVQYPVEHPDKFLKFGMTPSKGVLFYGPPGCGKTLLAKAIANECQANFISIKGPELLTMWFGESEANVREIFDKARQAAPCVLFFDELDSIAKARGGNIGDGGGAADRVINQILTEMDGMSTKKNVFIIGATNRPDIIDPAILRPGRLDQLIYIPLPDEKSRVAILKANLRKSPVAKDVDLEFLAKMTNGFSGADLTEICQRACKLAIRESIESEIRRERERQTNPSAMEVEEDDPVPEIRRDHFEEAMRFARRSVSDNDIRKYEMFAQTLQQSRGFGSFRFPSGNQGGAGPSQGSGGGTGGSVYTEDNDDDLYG
LYPLA1 inh: LYPLA1 (human) inhibition in PME1 counter-screen. O75608. recombinant LYPLA1, FP-Rh probe fluorescence polarization. inhibition, % at 5.9 µM. actives 0.16% (n = 320,000);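 active = inhibition above the mean of all tested compounds plus 3 SD, set per campaign, cut at about 14% in these data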;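 also: inhibitors block serine hydrolase probe labeling of LYPLA1 so polarization falls; 0% = enzyme with DMSO and 100% = wells lacking LYPLA1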
Hck-Nef inh: human Hck-Nef kinase inhibition. Recombinant Hck-YEEI plus Nef, Z-Lyte FRET kinase assay. inhibition, % at 20 µM. actives 0.68% (n = 220,000). AID 463187;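 active = Hck-Nef kinase inhibition above about 50%, limit read from the data; inactive = inhibition below that limit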;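 also: 0% = DMSO with Hck plus Nef and 100% = Hck alone without Nef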
p97 inh conf: human p97 ATPase inhibition, confirmation; shares compounds with p97 ATPase inh; recombinant p97 ATPase, Kinase-Glo ATP luminescence; inhibition, % at 8 µM; actives 44% (n = 760);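 active = percent inhibition of p97 ATPase above a set limit, the primary screen's mean plus 3 SD, cut at about 15% in these data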;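 also: 0% = DMSO wells and 100% = wells lacking p97 protein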
LYPLA1 conf: LYPLA1 (human) inhibition, confirmation counter-screen | shares compounds with LYPLA1 inh | recombinant LYPLA1, FP-Rh probe fluorescence polarization | inhibition, % at 5.9 µM | actives 69% (n = 480) | AID 2233;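 active = mean inhibition across replicates above the hit cutoff set in the primary screen, cut at about 15% in these data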;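 also: loss of FP-Rh probe labeling of LYPLA1 seen as lower polarization; 0% = LYPLA1 with DMSO and 100% = wells lacking LYPLA1 enzyme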
LYPLA2 conf: counter-screen for PME1 inhibitors: confirmation of human LYPLA2 inhibitors. actives 72% (n = 1,100). shares compounds with LYPLA2 counter. inhibition, % at 5.9 µM. recombinant LYPLA2, FP-Rh probe fluorescence polarization;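 active = mean inhibition across replicates above the hit cutoff set in the primary screen, cut at about 26% in these data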;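 also: blocked labeling of the enzyme by serine hydrolase FP-Rh probe lowers polarization; 0% = enzyme with DMSO and 100% = wells lacking LYPLA2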
Hck Nef conf: Hck-Nef kinase inhibition, confirmation. AID 463188. Recombinant Hck-YEEI:Nef, Z-Lyte FRET kinase assay. shares compounds with Hck-Nef inh. calls only at 10 µM. actives 28% (n = 1,300);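 active = average inhibition of at least 50%, with Z-scores no higher than 3 in both the phospho-tyrosine peptide and fluorescence counterscreens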
Rin1 Abl conf: Rin1-Abl interaction inhibition confirmation | shares compounds with Rin1-Abl PPI inh | TR-FRET Rin1-Abl binding, purified proteins | inhibition, % at 7.35 µM | actives 49% (n = 1,300)
GFP quencher: quenches GFP fluorescence, counter-screen for Rin1-Abl inhibitors; shares compounds with Rin1-Abl PPI inh; inhibitors/quenchers counterscreen; inhibition, % at 6.75 µM; actives 8.5% (n = 1,300);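 also: ABL1-eGFP fusion protein alone without its partner RIN1-SBP; 0% = protein with vehicle and 100% = wells lacking protein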
GFP quench DR: counter-screen for Rin1-Abl inhibitors: GFP quenchers, dose response; GFP fluorescence interference/quenching counterscreen; 230 tested, under 10 active; shares compounds with Rin1-Abl PPI inh; IC50, µM; call rule not given here;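 also: ABL1-eGFP fusion protein alone without its RIN1 binding partner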
Starred values were filed as active, the others as inactive; i = inactive; . = not tested or not shown. Rule as the data show it, unless noted: active = inhibition above about 6.5%; inactive = the rest.

SMILES	Rin1-Abl PPI inh	LYPLA2 counter	PREPL inhibitor	p97 ATPase inh	LYPLA1 inh	Hck-Nef inh	LYPLA1 conf	others
Cc1cc(C)c2c(N)c(C(=O)Nc3nccs3)sc2n1	-4	0	4	3	17*	6	11
O=C(COC(=O)CNC(=O)c1ccccc1)NCc1ccc2c(c1)OCO2	3	.	7	.	.	.	.
COc1cc(/C=C/c2ccc3c(Br)cc(Br)c(O)c3n2)ccc1O	0	-6	18	18*	-7	-30	.	p97 inh conf=15*
COc1cccc(CN(C)C(=O)c2cc(S(=O)(=O)NC3CCCCC3)ccc2C)c1OC	-1	1	5	.	-2	.	.
O=Cc1ccc(OCc2cccc(C(F)(F)F)c2)cc1O	2	11	0	15*	1	22	.	p97 inh conf=19*
Nc1ccc(N2CCOCC2)c2nonc12	-1	70*	10	47*	70*	30	1	p97 inh conf=2
O=C(O)c1ccc2nc(-c3ccco3)c(-c3ccco3)nc2c1	14*	.	.	26*	.	52*	.	p97 inh conf=1;Hck Nef conf=i;Rin1 Abl conf=2;GFP quencher=5
N#CC(c1nc2ccccc2nc1N1CCCC1)S(=O)(=O)c1ccccc1 (stereo not given)	3	0	42	17*	-2	10	.	p97 inh conf=4
COc1ccccc1-c1nnc(SCC(=O)NC2CC2)n1C	-2	6	8	.	1	.	.
COc1cc(/C=N/NC(=O)c2cc(-c3ccc4c(c3)OCO4)n[nH]2)ccc1O	-4	-9	31	1	-4	3	.
COc1ccc([C@H]2CC(=O)C=C(c3ccc(C)c([N+](=O)[O-])c3)C2)cc1	1	15	10	.	18*	.	17*
COc1ccc(OC)c(NC(=O)C(CCSC)NS(=O)(=O)c2cccs2)c1 (stereo not given)	0	-2	8	.	2	.	.
O=C(Cn1c(NCCCO)nc2ccccc21)c1ccc(Cl)cc1Cl	2	11	34	.	5	.	.
O=C(NC1(O)C(=O)c2ccccc2C1=O)c1c(Cl)cccc1Cl	14*	1	15	20*	-2	21	.	p97 inh conf=41*;Rin1 Abl conf=28*;GFP quencher=2;GFP quench DR=>68
Cc1ccc(NC(=O)COC(=O)C2CC3C=CC2C3)cc1S(=O)(=O)N1CCCCC1 (stereo not given)	-3	6	1	-12	20*	1	33*
COC(=O)c1sc2cc(C(F)(F)F)cnc2c1-c1ccccc1	4	12	-2	-1	17*	1	21*
N=c1c(C(=O)NCc2ccccc2)cc2c(=O)n3ccccc3nc2n1Cc1ccco1	-7	-16	24	23*	-1	-21	.	p97 inh conf=13
COCCn1c(=NC(=O)c2ccc(S(=O)(=O)N3CCOCC3)cc2)sc2cc(S(N)(=O)=O)ccc21	-1	15	-7	.	17*	.	27*
COC(=O)CN(C)C(=O)c1ccccc1OC1CCN(S(C)(=O)=O)CC1	1	-5	9	.	1	.	.
CN(CCCC(=O)Nc1ccc(OC(F)F)cc1)S(=O)(=O)c1ccc(F)cc1	-3	1	-5	.	-1	.	.
O=C(NC1CCCC1)C(c1cccnc1)N(C(=O)c1csnn1)c1ccccc1Cl (stereo not given)	0	0	-3	.	-2	.	.
O=C(N/N=C/c1cccs1)c1cc(-c2cccc3ccccc23)n[nH]1	-4	-71	3	16*	-40	6	.	p97 inh conf=27*
CCCCn1c(NS(=O)(=O)c2ccccc2)c(S(=O)(=O)c2ccc(C)cc2)c2nc3ccccc3nc21	22*	56*	37	25*	64*	66*	82*	p97 inh conf=29*;LYPLA2 conf=91*;Rin1 Abl conf=11*;GFP quencher=-1
C=CCSc1nc(N)c(C#N)c(-c2ccccc2)c1C#N	-10	8	-2	0	14*	0	12
CSc1ccc(C=NNc2ccc(S(=O)(=O)Nc3ccccc3C(=O)O)cc2[N+](=O)[O-])cc1	3	.	43	.	.	.	.
SMILES	Rin1-Abl PPI inh	LYPLA2 counter	PREPL inhibitor	p97 ATPase inh	LYPLA1 inh	Hck-Nef inh	LYPLA1 conf	others
COc1ccc(C(CNC(=O)c2cccc(S(=O)(=O)Nc3ccc(F)cc3)c2)N2CCOCC2)cc1 (stereo not given)	2	.	.	.	.	.	.
O=C(NCCC1=CCCCC1)C1CCN(S(=O)(=O)c2ccccc2)CC1	3	28*	0	-2	0	23	.	LYPLA2 conf=0
CC1CCCC(C)N1C(=O)CN1C(=O)NC2(CCOc3ccccc32)C1=O (stereo not given)	1	.	.	.	.	.	.
N#C/C(=C(/O)c1ccco1)c1nc2ccccc2s1	1	-2	3	-1	3	7	.
O=c1[nH]c(S)c(/C=C2\C=Nc3ccccc32)s1	-1	0	12	22*	4	-54	.	p97 inh conf=16*
CC(=O)c1cccc(S(=O)(=O)N2CCn3cccc3C2C)c1 (stereo not given)	1	6	13	.	2	.	.
CCCc1cc(NCCN(C)C)n2c(nc3ccccc32)c1C#N	-4	3	22	.	2	.	.
COc1ccccc1C(=O)Nc1ccnn1C1CCN(CCCc2ccccc2)CC1	3	6	-17	.	0	.	.
CC1CCCC(NC(=O)CSc2ncccn2)C1C (stereo not given)	6	-2	6	.	0	.	.
Cc1ccc(N(C(=O)Cn2nnc3ccccc32)C(C(=O)NCc2ccco2)c2ccc(C)o2)cc1 (stereo not given)	2	.	.	4	.	-1	.
Cc1ccc(NC(=O)CN2C(=O)N/C(=C/c3cccn3-c3ccc(C(=O)O)cc3)C2=O)cc1	9.7*	6	9	17*	-5	26	.	p97 inh conf=32*;Rin1 Abl conf=9.0*;GFP quencher=9.9*
COc1ccccc1N1CCN(C(=O)CNC(=O)Cn2cnc3sc(C)c(C)c3c2=O)CC1	6	3	6	.	0	.	.
COc1ccc(CCNC(=O)CN(CCc2ccccc2)S(C)(=O)=O)cc1OC	0	2	5	0	22*	18	3
